Among all 5,500 compounds or so, about 2,000 (36%) were called active. Not shown: some 18% with an inconclusive outcome. No stated cut-off is given here; in the data, active means normalized growth mostly below about 0.91 (no sharp cut-off); inconclusive means no clear call, values can overlap the other calls; inactive means mostly above about 0.92. This is one part of the list.
Assay: chemical genetic growth profiling, strain panel (AID 1159580);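 further: tested at 20 µM; growth read once vehicle control cultures reached saturation at 30 °C; 1 = growth at the plate median or of vehicle wells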
Details: growth OD

Measured: normalized growth

CC1=C(C(=O)O)N2C(=O)[C@@H](NC(=O)[C@H](N)C3=CCC=CC3)C2SC1 (some centres not stated)
inactive: S. cerevisiae deletion strains, locus YJR066W, strain TOR1, stronger effect = lower value 0.974 | S. cerevisiae deletion strains, locus YKL009W, strain mrt4, stronger effect = lower value 1 | S. cerevisiae deletion strains, locus YKL068W, stronger effect = lower value 0.979 | S. cerevisiae deletion strains, locus YKL085W, strain MDH1 (second series), stronger effect = lower value 0.978 | S. cerevisiae deletion strains, locus YKL085W, strain MDH1, stronger effect = lower value 0.978 | S. cerevisiae deletion strains, locus YKL160W, strain elf1, stronger effect = lower value 1 | S. cerevisiae deletion strains, locus YKR001C, strain vps1, stronger effect = lower value 0.994 | S. cerevisiae deletion strains, locus YKR026C, strain gcn3, stronger effect = lower value 1.02 | S. cerevisiae deletion strains, locus YKR091W, strain srl3, stronger effect = lower value 1.01 | S. cerevisiae deletion strains, locus YLL001W, strain dnm1, stronger effect = lower value 0.998 | S. cerevisiae deletion strains, locus YLL026W, stronger effect = lower value 1.02 | S. cerevisiae deletion strains, locus YLL041C, strain sdh2, stronger effect = lower value 1.02 | S. cerevisiae deletion strains, locus YLR027C, strain aat2, stronger effect = lower value 1.02 | S. cerevisiae deletion strains, locus YLR039C, strain RIC1, stronger effect = lower value 0.983 | S. cerevisiae deletion strains, locus YLR058C, strain SHM2, stronger effect = lower value 0.974 | S. cerevisiae deletion strains, locus YLR102C, strain apc9, stronger effect = lower value 1 | S. cerevisiae deletion strains, locus YLR113W, strain HOG1, stronger effect = lower value 0.968 | S. cerevisiae deletion strains, locus YLR221C, strain rsa3, stronger effect = lower value 1.02 | S. cerevisiae deletion strains, locus YLR258W, strain gsy2, stronger effect = lower value 1.03 | S. cerevisiae deletion strains, locus YLR262C, strain YPT6 (second series), stronger effect = lower value 1.04 | S. cerevisiae deletion strains, locus YLR262C, strain YPT6, stronger effect = lower value 0.924 | S. cerevisiae deletion strains, locus YLR268W, strain sec22, stronger effect = lower value 1 | S. cerevisiae deletion strains, locus YLR320W, strain mms22, stronger effect = lower value 1.01 | S. cerevisiae deletion strains, locus YLR330W, strain CHS5, stronger effect = lower value 0.986 | S. cerevisiae deletion strains, locus YLR342W, strain FKS1 (second series), stronger effect = lower value 1.03 | S. cerevisiae deletion strains, locus YLR342W, strain FKS1, stronger effect = lower value 1.01 | S. cerevisiae deletion strains, locus YLR357W, strain rsc2, stronger effect = lower value 1.04 | S. cerevisiae deletion strains, locus YLR370C, strain arc18, stronger effect = lower value 1.03 | S. cerevisiae deletion strains, locus YLR371W, strain rom2, stronger effect = lower value 0.999 | S. cerevisiae deletion strains, locus YLR384C, strain iki3, stronger effect = lower value 1.02 | S. cerevisiae deletion strains, locus YLR418C, strain cdc73, stronger effect = lower value 1.01 | S. cerevisiae deletion strains, locus YML016C, strain PPZ1, stronger effect = lower value 0.986 | S. cerevisiae deletion strains, locus YML032C, strain rad52, stronger effect = lower value 0.995 | S. cerevisiae deletion strains, locus YML120C, strain ndi1, stronger effect = lower value 1.02 | S. cerevisiae deletion strains, locus YML124C, strain tub3, stronger effect = lower value 0.995 | S. cerevisiae deletion strains, locus YMR058W, strain fet3, stronger effect = lower value 1.02 | S. cerevisiae deletion strains, locus YMR078C, strain ctf18, stronger effect = lower value 0.994 | S. cerevisiae deletion strains, locus YMR125W, strain sto1, stronger effect = lower value 0.996 | S. cerevisiae deletion strains, locus YMR129W, stronger effect = lower value 1.02 | S. cerevisiae deletion strains, locus YMR205C, strain PFK2, stronger effect = lower value 1.04 | S. cerevisiae deletion strains, locus YMR223W, strain ubp8, stronger effect = lower value 1.01 | S. cerevisiae deletion strains, locus YMR231W, strain pep5, stronger effect = lower value 1 | S. cerevisiae deletion strains, locus YMR263W, strain SAP30, stronger effect = lower value 1 | S. cerevisiae deletion strains, locus YMR307W, strain GAS1, stronger effect = lower value 0.933 | S. cerevisiae deletion strains, locus YNL067W, strain RPL9B, stronger effect = lower value 1.02 | S. cerevisiae deletion strains, locus YNL071W, strain lat1, stronger effect = lower value 1.02 | S. cerevisiae deletion strains, locus YNL153C, strain GIM3, stronger effect = lower value 1.02 | S. cerevisiae deletion strains, locus YNL183C, strain NPR1, stronger effect = lower value 0.933 | S. cerevisiae deletion strains, locus YNL209W, strain ssb2, stronger effect = lower value 1.03 | S. cerevisiae deletion strains, locus YNL233W, strain BNI4, stronger effect = lower value 1.03 | S. cerevisiae deletion strains, locus YNL248C, strain rpa49, stronger effect = lower value 1.05 | S. cerevisiae deletion strains, locus YNL250W, strain rad50, stronger effect = lower value 1 | S. cerevisiae deletion strains, locus YNL271C, strain bni1, stronger effect = lower value 1 | S. cerevisiae deletion strains, locus YNL298W, strain CLA4, stronger effect = lower value 0.999 | S. cerevisiae deletion strains, locus YNL307C, strain MCK1, stronger effect = lower value 0.995 | S. cerevisiae deletion strains, locus YNL322C, strain KRE1 (second series), stronger effect = lower value 1.01 | S. cerevisiae deletion strains, locus YNR049C, strain mso1, stronger effect = lower value 1.02 | S. cerevisiae deletion strains, locus YNR052C, strain pop2, stronger effect = lower value 0.996 | S. cerevisiae deletion strains, locus YOL012C, strain htz1 0.951 | S. cerevisiae deletion strains, locus YOL147C, strain pex11, stronger effect = lower value 0.997 | S. cerevisiae deletion strains, locus YOR001W, strain rrp6, stronger effect = lower value 1.02 | S. cerevisiae deletion strains, locus YOR061W, strain CKA2, stronger effect = lower value 0.968 | S. cerevisiae deletion strains, locus YOR069W, strain VPS5, stronger effect = lower value 0.976 | S. cerevisiae deletion strains, locus YOR070C, strain gyp1, stronger effect = lower value 1.02 | S. cerevisiae deletion strains, locus YOR080W, strain dia2, stronger effect = lower value 1.03 | S. cerevisiae deletion strains, locus YOR083W, strain WHI5, stronger effect = lower value 0.993 | S. cerevisiae deletion strains, locus YOR106W, strain vam3, stronger effect = lower value 1.04 | S. cerevisiae deletion strains, locus YOR136W, strain idh2, stronger effect = lower value 0.984 | S. cerevisiae deletion strains, locus YOR144C, strain elg1, stronger effect = lower value 0.995 | S. cerevisiae deletion strains, locus YOR184W, strain ser1, stronger effect = lower value 0.992 | S. cerevisiae deletion strains, locus YOR231W, strain MKK1, stronger effect = lower value 0.979 | S. cerevisiae deletion strains, locus YOR265W, strain rbl2, stronger effect = lower value 1.02 | S. cerevisiae deletion strains, locus YOR270C, strain vph1, stronger effect = lower value 1.07 | S. cerevisiae deletion strains, locus YOR290C, strain snf2, stronger effect = lower value 1.02 | S. cerevisiae deletion strains, locus YOR316C, strain cot1, stronger effect = lower value 0.991 | S. cerevisiae deletion strains, locus YPL051W, strain arl3, stronger effect = lower value 1.01 | S. cerevisiae deletion strains, locus YPL078C, strain atp4, stronger effect = lower value 1.02 | S. cerevisiae deletion strains, locus YPL106C, strain sse1, stronger effect = lower value 1.03 | S. cerevisiae deletion strains, locus YPL240C, strain hsp82, stronger effect = lower value 1.01 | S. cerevisiae deletion strains, locus YPL241C, strain CIN2, stronger effect = lower value 0.989 | S. cerevisiae deletion strains, locus YPL256C, strain CLN2, stronger effect = lower value 0.956 | S. cerevisiae deletion strains, locus YPR119W, strain clb2, stronger effect = lower value 0.995 | S. cerevisiae deletion strains, locus YPR141C, strain kar3, stronger effect = lower value 0.988 | S. cerevisiae deletion strains, locus YPR163C, strain tif3, stronger effect = lower value 0.995 | S. cerevisiae deletion strains, locus YPR167C, strain met16, stronger effect = lower value 0.998 | S. cerevisiae deletion strains, strain wtn01, stronger effect = lower value 1.04 | S. cerevisiae strains, strain wild type, stronger effect = lower value 0.985
